# From PubChem
# gsp agonist – agonists of gsp mutant (McCune-Albright syndrome) | gsp mutant cells, cAMP HTRF, 30 min | Potency, µM (doses to about 76.9 µM), for the others: top-dose activation (cAMP increase), hits mostly activators | hit rate 0.13% among 340,000 | AID 624287; active = well fitted activation curve with a large enough effect; inconclusive = small, poorly fitted or top-dose-only effect, or another doubt; inactive = no such curve, though single readings can be large or run the other way; cell line not stated here;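 note: phosphodiesterase inhibitor Ro 20-1724 added with compounds to block cAMP breakdown; potency is the fitted concentration of half-maximal effect; nearly all actives have a fitted effect of over 60% in size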
#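 Cells stably selected in G418 were plated at 2000/well, grown 16-24 hr, then given compounds in DMSO with the PDE inhibitor […] (300 uM solution added) for 30 min at 37C; cAMP was read by HTRF.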
# gsp antag – antagonizes gsp, the McCune-Albright syndrome mutation. gsp-mutant cells, cAMP HTRF, 30 min. hit rate 0.4% among 340,000. Potency, µM (doses to about 76.9 µM), without a hit: at the top dose activity change, negative = inhibition, hits mostly inhibitors; calls by dose curve; cell line not stated here;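 note: intracellular cAMP measured with PDE inhibitor Ro 20-1724 present during compound exposure; potency is the fitted concentration of half-maximal effect; % is set by controls: 0 for no effect and ±100 for the full control effect; nearly all actives have a fitted effect of over 65% in size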
#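 Cells in G418 medium, seeded 16-24 h, 37C; buffer exchange to DPBS + 1 mM CaCl2, 0.5 mM MgCl2, 0.05% BSA; cpds in DMSO + […] (300 uM stock), 30 min 37C; HTRF cAMP detection.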
# Integrin act MD – integrin-mediated muscular dystrophy alleviation activation; alpha7betagal myoblasts, beta-gal FDG fluorescence, 48 h; Potency, µM (top dose mostly 38.3 µM), for inactives: at the highest dose activation, usual class: activators; hit rate 0.064% among 350,000;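 note: potency is the fitted concentration of half-maximal effect; 100% = response of the positive control SU9516; nearly all actives have a fitted effect of over 60% in size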
#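 alpha7betagal+/- myoblasts (passage 13, 250/well) treated 48 h at 37C with compounds at 1:260 dilution of DMSO stock. Lysed, then beta-galactosidase activity read as FDG fluorescence (ex 480/em 540) after 30 min, with pre-read for autofluorescence.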
# RXFP1 antag – blocks the human relaxin receptor RXFP1; Q9HBX9; HEK293-RXFP1, relaxin-stimulated cAMP HTRF, 30 min; active compounds read low; activity change, negative = inhibition, % at 57.5 µM; hit rate 0.59% among 350,000; AID 1259400;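 active = activity change of -60% or lower, but not beyond a set lower limit; inconclusive = change between -60% and -40%, or beyond the set limit; inactive = change above -40%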; note: % is set by controls: 0 for no effect and ±100 for the full control effect
# Target sequence (Q9HBX9 whole entry, looked up): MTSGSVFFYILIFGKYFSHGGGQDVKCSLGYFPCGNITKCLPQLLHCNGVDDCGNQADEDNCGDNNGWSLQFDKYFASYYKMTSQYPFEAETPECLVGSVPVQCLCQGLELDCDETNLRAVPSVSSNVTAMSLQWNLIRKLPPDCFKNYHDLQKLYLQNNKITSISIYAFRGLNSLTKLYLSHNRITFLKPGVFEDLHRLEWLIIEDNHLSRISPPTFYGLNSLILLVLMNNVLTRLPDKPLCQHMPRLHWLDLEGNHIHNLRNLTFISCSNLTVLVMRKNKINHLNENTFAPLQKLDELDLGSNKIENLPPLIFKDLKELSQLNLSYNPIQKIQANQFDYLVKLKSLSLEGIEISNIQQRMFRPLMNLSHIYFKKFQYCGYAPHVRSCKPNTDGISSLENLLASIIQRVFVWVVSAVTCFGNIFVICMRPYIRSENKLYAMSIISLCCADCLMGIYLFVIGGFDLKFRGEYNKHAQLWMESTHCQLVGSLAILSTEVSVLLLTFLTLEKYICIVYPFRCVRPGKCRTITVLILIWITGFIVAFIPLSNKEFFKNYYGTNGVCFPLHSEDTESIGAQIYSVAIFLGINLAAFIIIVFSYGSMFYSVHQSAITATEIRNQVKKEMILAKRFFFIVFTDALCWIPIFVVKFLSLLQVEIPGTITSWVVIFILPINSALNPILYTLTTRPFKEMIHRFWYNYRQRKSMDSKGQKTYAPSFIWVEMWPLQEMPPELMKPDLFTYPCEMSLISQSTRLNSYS
# RXFP1 ag – RXFP1 (human) receptor agonism; Q9HBX9; HEK293T-RXFP1 cAMP TR-FRET, 30 min; response scale: percent of porcine relaxin response, buffer zero; Potency, µM (highest dose often 57.5 µM), for inactives: top-dose activation, usual class: activators; hit rate 0.3% among 370,000; note: potency is the fitted concentration of half-maximal effect; % is set by controls: 0 for no effect and ±100 for the full control effect; nearly all actives have a fitted effect of over 60% in size
#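 HEK293T cells stably expressing RXFP1 were pretreated with the PDE4 inhibitor Ro 20174, exposed to compounds for 30 min at 37C, lysed, and cAMP was read by TR-FRET. Data normalized to buffer (basal) and 29 nM porcine relaxin (100%).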
# ASM inhibitor – blocks human secretory acid sphingomyelinase. P17405. placental ASM, HMU-PC fluorogenic substrate, 60 min. Potency, µM (titrated, usually from 57.5 µM), without a hit: at the top dose activity change, negative = inhibition, hits mostly inhibitors. hit rate 0.006% among 340,000; note: potency is the fitted concentration of half-maximal effect
#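 Fluorescence read-out (Ex 386 nm, Em 447 nm) after stopping the reaction at pH 10. Enzyme: ASM from human placenta; substrate HMU-PC0, 9 uM final; 60 min, 37 °C. Compound preincubation 10 min, ambient temperature.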
# * hit, by the source's call; i = inactive; ? = inconclusive; . = not tested or not shown; ! = not confirmed by another sample; [ ] = dose if it differs, or a comment. Hits are enriched below; roughly 1.1% of the tested compounds scored in any of these assays. Unless noted, calls come from the whole dose curve; as a rule, active = well fitted curve in the direction sought with a large enough effect; inconclusive = small, poorly fitted or top-dose-only effect, or another doubt; inactive = no such curve, though single readings can be large; an effect the other way counts as inactive or inconclusive.
SMILES,gsp agonist,gsp antag,Integrin act MD,RXFP1 antag,RXFP1 ag,ASM inhibitor
O=C(Nc1nc2c(s1)CCCC2)c1ccc2ncsc2c1,2%,?,13%,.,2%,39%
O=C(Cc1ccc(NC(=O)N2CCSc3ncccc32)cc1)NCCc1ccccc1,.,.,.,-10,0%,.
Cc1ccccc1CS(=O)(=O)c1ncc(Cl)c(C(=O)Nc2ccc(F)cc2)n1,?,4%,-10%,-104*,0%,0%
COc1cc(/C=C2/SC(=O)NC2=O)ccc1OCc1ccccc1,-41%,32µM*,6%,-2,-2%,3%
NS(=O)(=O)c1ccc(NC(=O)c2ccc(CNS(=O)(=O)c3cc(C(F)(F)F)ccc3Cl)cc2)cc1,13%,1%,10µM*,-8,-2%,-1%
CC(=O)n1cc([C@H]2C=C(C(=O)N3CCN(Cc4ccccc4)CC3)O[C@@H](OCCCCO)C2)c2ccccc21,.,35µM*,0%,.,1%,7%
O=C(Nc1ccc2nc(SCC(=O)N3CCOCC3)sc2c1)c1ccc(F)cc1,.,.,.,-30,8%,.
CC(NC(=O)c1ccc(N2Cc3ccccc3Oc3ncccc32)s1)c1ccccc1 (centres undefined),.,.,.,-4,?,.
O=C(CN1C(=O)/C(=C/c2ccc(F)cc2)SC1=S)NC1C=CS(=O)(=O)C1 (centres undefined),-5%,-1%,-19%,-18,-3%,-1%
Cc1ccc(NC(=O)c2nc(S(=O)(=O)Cc3ccccc3)ncc2Cl)cc1,0%[15.4 µM],-12%,-75%,-85*,1%,-4%
CC(Oc1ccccc1)C(=O)N=Nc1c(O)[nH]c2ccc([N+](=O)[O-])cc12 (centres undefined),-35%,-12%,19%,-84*,1%,-9%
Cn1c(=O)c2[nH]c(SCCN3CCOCC3)nc2n(C)c1=S,27%,?,11%,-72*,.,10%
CCC(O)(CC)C(=O)N(Nc1ccc(C)cc1)c1ccc(C)cc1,10%,1%,14%,3,3%,-5%
O=Cc1cnc(N2CCCCC2)s1,-1%,5%,11µM*,3,2%,1%
COc1cc(OCc2ccccc2)c2c(CCC(=O)O)cc(=O)oc2c1,27%,-11%,?,5,.,37%
O=C(O)c1cccc(Nc2nc(-c3ccc([N+](=O)[O-])cc3)nc3ccccc23)c1,?,-13%,3%,-10,21%,0%
O=C(Nc1cccc(Br)c1)c1ccc2nc(N3C(=O)CCC3=O)sc2c1,-24%,35µM*,-14%,-13,4%,-19%
CCOC(=O)CSc1cc(=O)n(C)c2cc(Cl)ccc12,16µM*,-19%,-2%,4,2%,-1%
CC(Oc1cccnc1[N+](=O)[O-])C(=O)Nc1ccc(F)cc1 (centres undefined),43%,2%,34%,?,0%,0%
CCN(CC)S(=O)(=O)c1cccc(NC(=O)COc2ncnc3sccc23)c1,25µM*,2%,-28%,1,?,-2%
CC(=O)c1ccc(N(CC(=O)NC2CCCC2)C(=O)c2csnn2)cc1,25%,8%,4%,-82*,0%,3%
Cc1cc2cc(CN3C(=O)c4ccccc4C3=O)ccc2n1C,32µM*,21%,-3%,4,23%,-1%
O=C(O)[C@@H]1CSCN1,.,.,.,-4,.,.
CCNC(=O)NCCCOc1cccc(CN2CCCCC2)c1,.,.,.,19,.,.
CCc1sc(C(=O)Nc2nc(-c3ccccn3)cs2)cc1C,-4%,-2%,-27%,-69*,.,-3%
SMILES,gsp agonist,gsp antag,Integrin act MD,RXFP1 antag,RXFP1 ag,ASM inhibitor
Cc1ccc(CNC(=O)CNS(=O)(=O)c2cccs2)cc1,.,.,.,.,2%,.
O=C(C(=Cc1ccccc1)CN1CCCCC1)c1ccccc1,30%,-8%,-3%,-72*,.,3%
COc1cccc(CC(=O)Nc2sc3c(c2C(N)=O)CCCC3)c1,35µM*,-3%,10%,15,?,-1%
CN1c2ccccc2C(O)=C(C(=S)Nc2ccc(F)c(Cl)c2)S1(=O)=O,9%[15.4 µM],40µM*,29%,-18,1%,16%
CC(=O)N(c1onc(C)c1C)S(=O)(=O)c1ccc(N)cc1,.,.,.,-11,.,.
OC1(c2ccc(Cl)cc2)CCNCC1,.,.,.,-30,.,.
CN(C)C1=NCCN1CCc1ccc(F)cc1,.,1%,-4%,.,1%,8%
CCn1c(=O)c2cc(C(=O)Nc3cccc(C(F)(F)F)c3)sc2c2ccccc21,.,.,.,.,23%,.
CCCCNC(=O)CSc1nc2cc3c(cc2c(=O)n1CCCC(=O)NCCc1ccc(OC)c(OC)c1)OCO3,2%[15.4 µM],-31%,5%,-76*!,1%,0%
CC(C)c1nnc(NC(=O)CCCCCN2C(=O)C3C4C=CC(C4)C3C2=O)s1 (centres undefined),-23%,-7%,-2%,.,0%,2%
Cc1ccc(C(C)C)c(OCC(=O)NCC(c2cccs2)N2CCOCC2)c1 (centres undefined),-23%[15.4 µM],35µM*,21%,2,1%,0%
Cc1noc(C)c1-c1ccc2ncnc(NCc3cccc(-c4ccccc4)c3)c2c1,.,.,.,.,2%,.
CCCn1c(SCC(=O)Nc2ccc(NC(C)=O)cc2)nc2c1c(=O)n(C)c(=O)n2C,18µM*,4%,-23%,19,?,-2%
CN(C)c1ccc(NC(=O)C2C3C=CC(C3)C2C(=O)O)cc1 (centres undefined),-110%,28µM*,-34%,-119*,-15%,2%
O=c1[nH]c(=S)[nH]cc1Oc1ccc(Cl)cc1Cl,6.3µM*,11%,6%,10,?,1%
CCc1ccc(-c2nn(CC(=O)NC3CCCCC3)c3c2cnc2ccc(OC)cc23)cc1,.,.,.,-4,6%,.
COc1ccc(-c2cn3cccnc3n2)cc1NC(=O)c1cc(C)cc(C)c1,.,.,.,0,6%,.
CS(=O)(=O)Nc1ccc(C2=NN(C(=O)c3ccco3)C(c3ccccc3F)C2)cc1 (centres undefined),-32%,28µM*,1%,-14,0%,0%
CCc1ccc(NC(=O)Nc2ccc3c(c2)N(C)C(=O)CS3)cc1,17%,35µM*,14%,.,-1%,-18%
